# KCNQ2 pot: potentiators of rat KCNQ2 potassium channel | O88943 | CHO-K1 KCNQ2, FluxOR thallium flux fluorescence; active compounds read high | B-score at 10 µM | 310,000 tested, 0.54% active | AID 2239;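 active means fluorescence ratio B-score at least 3 SD of library B-scores, with initial fluorescence B-score within 3 of them, cut at about 5.3 in these data; same plate scores as AID 2156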;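 further: B-score of peak minus minimum over baseline fluorescence ratio after K+ and Tl+ stimulus; positive B-score means potentiation of KCNQ2 with more thallium influx and brighter signal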
# KCNQ2 block: blocks the rat KCNQ2 potassium channel | CHO-K1 KCNQ2, FluxOR thallium flux, 20 min; active compounds read low | B-score at 10 µM | AID 2156 | 310,000 tested, 1.1% active | O88943;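 active means fluorescence ratio B-score at most minus 3 library SDs, with starting brightness B-score within 2 library SDs, cut at about -5.5 in these data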
# Kir21 confirm: confirmation of mouse Kir2.1 potassium channel inhibitors; Tl flux remaining, % of negative control (active compounds read low), % at 10 µM; 2,300 tested, 41% active; shares compounds with KCNQ2 pot; Kir2.1-expressing cells, FluxOR thallium flux fluorescence; active compounds read low;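 active means Primary-screen hit whose thallium flux fell at least 3 control SD below untreated wells in both duplicates, with normal baseline fluorescence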
# HEK293 Tl flux: alters thallium flux in parental HEK293 cells, Kir2.1 counter-screen | shares compounds with KCNQ2 pot | FluxOR thallium flux fluorescence; 0% = unstimulated blank wells | FluxOR signal as % of negative control (100 = no effect), % at 10 µM | 2,300 tested, 19% active | AID 2105;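 active means dye signal at least 3 control SD above or below untreated wells in both duplicates, raw fluorescence within 3, either direction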;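 further: percent is based on the flux ratio of peak minus minimum fluorescence over baseline F0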
# CHO-K1 ctr: parental CHO-K1 activity in KCNQ2 potentiator counter-screen. shares compounds with KCNQ2 pot. parental CHO-K1 cells, FluxOR thallium flux fluorescence; zero = vehicle mean+3SD, 100% = vehicle-minus-blank window. activity increase over 3SD of controls, % at 10 µM. 1,200 tested, 43% active. AID 2282;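 active means signal rise of at least 3 SD above the untreated control mean, in both duplicate wells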;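 further: counter screen of KCNQ2 potentiator hits so any rise reflects channel-independent effects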
# KCNQ1 pot spec: human KCNQ1 counter-target activity of KCNQ2 potentiators | 1,200 tested, 28% active | shares compounds with KCNQ2 pot | activation over 3SD threshold, % at 10 µM | CHO KCNQ1 stable, FluxOR thallium flux fluorescence; beyond 3SD, as % of vehicle-control signal;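 active means fluorescence ratio rise of at least 3 SD of vehicle wells above their mean, in both replicate wells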
# KCNQ2 pot conf: confirmation of rat KCNQ2 potassium channel potentiators; CHO-KCNQ2 cells, FluxOR thallium flux fluorescence; AID 2287; shares compounds with KCNQ2 pot; potentiation, less the hit threshold, % at 10 µM; 1,200 tested, 68% active;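 active means fluorescence ratio rising 3 SD or more over the vehicle control mean in both replicates, plus primary screen hit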;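 further: peak minus minimum thallium fluorescence divided by baseline after K/Tl stimulus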
# Kir2-1 sel: tests whether KCNQ2 potentiators also affect mouse Kir2.1; activity over 3SD threshold, % at 10 µM; shares compounds with KCNQ2 pot; 1,200 tested, 2% active; AID 2345; HEK293 Kir2.1, FluxOR thallium flux fluorescence;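 active means fluorescence ratio rise of at least 3 SD above the vehicle-control mean, seen in both replicates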
# KCNQ2 W236L pot: KCNQ2 potentiators acting on retigabine-insensitive rat KCNQ2 W236L mutant; shares compounds with KCNQ2 pot; CHO KCNQ2-W236L, automated patch clamp current; current increase over 3SD of negative controls (%), active compounds read high, % at 25 µM; 940 tested, 10% active;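 active means current increase at least 3 SD of the untreated controls above them in both duplicate recordings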
# Target sequence (O88943 whole entry W236L, looked up): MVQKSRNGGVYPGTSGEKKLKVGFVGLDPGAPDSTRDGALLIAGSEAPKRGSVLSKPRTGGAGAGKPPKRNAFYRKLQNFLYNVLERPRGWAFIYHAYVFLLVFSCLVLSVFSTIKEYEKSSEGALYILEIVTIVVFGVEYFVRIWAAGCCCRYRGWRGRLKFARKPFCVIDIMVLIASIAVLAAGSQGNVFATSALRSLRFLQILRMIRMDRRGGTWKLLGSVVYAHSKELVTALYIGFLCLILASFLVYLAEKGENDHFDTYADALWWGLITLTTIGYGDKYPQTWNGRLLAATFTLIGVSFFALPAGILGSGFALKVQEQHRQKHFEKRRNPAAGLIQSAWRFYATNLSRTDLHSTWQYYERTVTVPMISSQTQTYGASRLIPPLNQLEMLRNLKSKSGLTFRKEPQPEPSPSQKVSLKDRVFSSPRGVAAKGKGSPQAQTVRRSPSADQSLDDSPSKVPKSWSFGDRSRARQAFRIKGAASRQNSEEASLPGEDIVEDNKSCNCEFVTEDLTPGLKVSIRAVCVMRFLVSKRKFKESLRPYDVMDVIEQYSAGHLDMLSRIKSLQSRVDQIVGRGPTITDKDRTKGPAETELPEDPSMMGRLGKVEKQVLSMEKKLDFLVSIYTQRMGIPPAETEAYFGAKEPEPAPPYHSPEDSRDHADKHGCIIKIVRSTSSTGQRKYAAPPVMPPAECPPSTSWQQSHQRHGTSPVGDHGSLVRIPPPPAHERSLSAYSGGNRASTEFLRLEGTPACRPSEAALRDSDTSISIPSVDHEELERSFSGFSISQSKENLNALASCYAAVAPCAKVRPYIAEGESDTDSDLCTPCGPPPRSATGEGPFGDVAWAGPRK
# A number is an active result; . = inactive; / = no result shown; + = active, no number. Compounds with a hit are over-represented: about 1.6% of the library has one in this group of screens.
SMILES,KCNQ2 pot,KCNQ2 block,Kir21 confirm,HEK293 Tl flux,CHO-K1 ctr,KCNQ1 pot spec,KCNQ2 pot conf,Kir2-1 sel,KCNQ2 W236L pot
Fc1ccc(-n2cc(-c3ccccc3)c3c(NN4CCOCC4)ncnc32)cc1,.,.,/,/,/,/,/,/,/
CCOC(=O)C1(Cc2ccccc2C(F)(F)F)CCN(C2CCN(C(C)C)CC2)CC1,.,.,/,/,/,/,/,/,/
Cc1cc(C)c(C)c(OCCCCN(C)Cc2ccccc2)c1,/,.,26%,.,/,/,/,/,/
CC(=O)Nc1ccc(NC(=O)C(NS(=O)(=O)c2cccc3nsnc23)C(C)C)cc1 (stereo not given),.,.,/,/,/,/,/,/,/
O=C(O)c1cc(-c2cccs2)nn1-c1ccccc1,/,.,/,/,/,/,/,/,/
COc1ccc(Cc2nnc(NC(=O)c3ccccc3)s2)cc1OC,.,.,/,/,/,/,/,/,/
CCn1c(COc2ccc(C)cc2)nnc1SCc1ccc(C#N)cc1,/,.,68%,.,/,/,/,/,/
COc1cc(C(=S)N2CCOCC2)cc(OC)c1OS(=O)(=O)c1ccc(C)cc1,.,.,/,/,/,/,/,/,/
CCCCn1c(NC(=O)C2CCCCC2)nc2ccccc21,9.62,.,.,.,3.9,.,16.4,.,.
COC(=O)CN1C(=O)Nc2ccc(Br)cc2C1c1ccccc1Cl (stereo not given),15,.,.,.,.,+,38,.,6.9%
CCOCCN1CCN(C2c3ccccc3CSc3ccccc32)CC1 (stereo not given),/,.,/,/,/,/,/,/,/
COc1cc(C(CC(=O)O)n2cnnn2)ccc1OC(C)C (stereo not given),/,.,/,/,/,/,/,/,/
COc1ccc(Cc2c(Cl)ncnc2Cl)cc1,/,.,/,/,/,/,/,/,/
Cc1ccc(N2CCN(c3ncccc3[N+](=O)[O-])CC2)c(C)c1,/,.,/,/,/,/,/,/,/
Cc1cc(NCc2ccccn2)n2ncc(-c3ccc(Cl)cc3)c2n1,.,.,/,/,/,/,/,/,/
Cc1c(C)n(Cc2ccccc2)c2ccc(C(=O)OCCCN(C)C)cc12,/,.,24%,.,/,/,/,/,/
S=c1nc(C2CCCCC2)n(-c2ccccc2)[nH]1,11,.,.,262%,42,.,22,.,.
CCn1c(=O)n(CC)c2cc(NC(=O)C(C)c3ccccc3)c(Br)cc21 (stereo not given),22,.,.,.,.,.,95,.,.
COc1cc2c(cc1OC)C(C(=O)NC(C)c1ccccc1)CC(=O)N2 (stereo not given),/,.,/,/,/,/,/,/,/
CC1CCCCN1C(=O)Nc1ccccc1Cl (stereo not given),/,.,/,/,/,/,/,/,/
Cc1ccc(Sc2ncccc2NC(=O)c2ccccc2Cl)cc1,/,.,/,/,/,/,/,/,/
Cc1ccnc(NC(=O)C23CC4CC(CC(C4)C2)C3)c1,9.66,.,.,.,.,.,32.9,.,.
C/C(=N\NC(=O)c1nnn(-c2nonc2N)c1CN1CCOCC1)c1ccc(CC(C)C)cc1,/,.,/,/,/,/,/,/,/
CCOc1cc(S(=O)(=O)NCc2ccc3c(c2)OCO3)c(C)cc1C,/,.,65%,.,/,/,/,/,/
Cc1ccccc1Oc1cccc(C(=O)/C(C#N)=C/N(C)C)c1,.,.,/,/,/,/,/,/,/
SMILES,KCNQ2 pot,KCNQ2 block,Kir21 confirm,HEK293 Tl flux,CHO-K1 ctr,KCNQ1 pot spec,KCNQ2 pot conf,Kir2-1 sel,KCNQ2 W236L pot
O=C(NCC1CCCO1)c1ccc(Cl)c(S(=O)(=O)Nc2ccccc2)c1 (stereo not given),/,.,/,/,/,/,/,/,/
CCCS(=O)(=O)N1CCCC(C(=O)Oc2ccc(Cl)cc2)C1 (stereo not given),/,.,/,/,/,/,/,/,/
COc1ccc(C(CCN(Cc2ccc(OC)c(OC)c2)C(C)=O)C(C)C)cc1 (stereo not given),/,.,/,/,/,/,/,/,/
C=CCn1c(SCc2cccc3ccccc23)nnc1-c1cccnc1,/,.,45%,.,/,/,/,/,/
C=C(C)C1CC=C(C)/C(=N/NC(=O)COc2cccc(C)c2)C1 (stereo not given),.,.,/,/,/,/,/,/,/
COC(=O)c1cccc(CSc2nnc(-c3ccco3)n2-c2ccccc2)c1,/,.,58%,68%,/,/,/,/,/
O=S1(=O)CC2SC(=S)N(Cc3ccccc3)C2C1 (stereo not given),.,.,/,/,/,/,/,/,/

# Screens from PubChem.
